Shown are actives, neighbours in structure and some others; about 8.1% of the full set was active somewhere.
KB-V1 cytotox: kills drug-selected multidrug resistant KB-V1 cells | Potency, µM (top dose mostly 46.1 µM), hits mostly cytotoxic | AID 1347076 | 400,000 tested, 3.4% active | KB-V1 MDR cells viability, CellTiter-Glo, 72 h; note: nearly all actives have a fitted effect of over 60% in size
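KB-V1 cells (P-gp-expressing MDR subline of KB-3-1) in phenol-red-free DMEM with 10% FBS were exposed to library compounds over a concentration series for 72 h at 37 degrees C. Viability read by CellTiter-Glo luminescence; concentration-effect curves fitted after normalization.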
SW480 rerep: inducers of DNA re-replication in SW480 colon cancer cells; Potency, µM (series often up to 46.1 µM), most hits filed as activators; SW480 DNA re-replication, Hoechst DNA content imaging, 48 h; AID 624297; 340,000 tested, 1.8% active; note: nearly all actives have a fitted effect of over 55% in size
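Readout is total intensity of Hoechst-stained nuclei, excited at 405 nm and collected at 500-530 nm. Compound treatment lasted 48 hr at 37 C in 5% CO2 before staining.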
MCF10A rerep: inducers of DNA re-replication in MCF 10A breast cells | Potency, µM (doses to about 46.1 µM), usual class: activators | MCF 10A DNA re-replication, Hoechst nuclear intensity, 48 h | 350,000 tested, 2.9% active; note: nearly all actives have a fitted effect of over 50% in size
KB-3-1 tox: KB-3-1 parental cell cytotoxicity. KB-3-1 viability, CellTiter-Glo ATP luminescence, 72 h. Potency, µM (series often up to 46.1 µM), hits mostly cytotoxic. 400,000 tested, 1.4% active; note: nearly all actives have a fitted effect of over 60% in size
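Using CellTiter-Glo luminescence, growth of non-resistant KB-3-1 adenocarcinoma cells is assessed 72 h after pin-tool compound addition at 37 °C. Normalized responses across the concentration series yield fitted curves.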
ELG1 repair inh: ELG1-dependent DNA repair inhibition. HEK293T ELG1-luciferase reporter, luminescence, 16 h; DNA damage induced by 5-fluorouridine. Potency, µM (titrated, usually from 46.1 µM), usual class: inhibitors. 330,000 tested, 2.3% active. AID 504467; note: nearly all actives have a fitted effect of over 55% in size
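In this reporter screen, reduction of luminescence relative to DMSO vehicle indicated activity. Compounds and 5-fluorouridine were added together to 2,000 cells per well, incubated for 16 hr at 37 °C, then developed with ONE-Glo.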
Of the large screens only hits and unclear results are named; the others gave an inactive call. Calls come from the whole dose curve; as a rule, active = well fitted curve in the direction sought with a large enough effect; inconclusive = small, poorly fitted or top-dose-only effect, or another doubt; inactive = no such curve, though single readings can be large; an effect the other way counts as inactive or inconclusive.

CNC(=O)c1cc2c(=O)n3cc(C)ccc3nc2n(C(C)C)c1=N	SW480 rerep inconclusive, MCF10A rerep 7.1µM
CN(Cc1nc2ccccc2n1C)C(=O)c1ccco1	none
C1CCCCCC(NCCN2CCNCC2)CCCCC1	KB-V1 cytotox inconclusive, SW480 rerep inconclusive, MCF10A rerep inconclusive, KB-3-1 tox 16.4µM, ELG1 repair inh inconclusive
CC1CCN(S(=O)(=O)c2ccc(C(=O)Nc3nc4ccc(F)cc4s3)cc2)CC1	none (no result: SW480 rerep, MCF10A rerep, ELG1 repair inh)
CCOC(=O)C1=C(C)NC2=C(C(=O)C(C(=O)OCC)C(c3ccco3)C2)C1c1ccccn1 (stereo unspecified)	SW480 rerep 6.5µM
COc1ccccc1CNC(=O)Cc1csc2nc(-c3ccc(F)cc3)cn12	none (no result: SW480 rerep, MCF10A rerep, ELG1 repair inh)
COc1ccc(CN2CCN(C(=O)c3cccs3)CC2)c(OC)c1OC	ELG1 repair inh 21µM
O=C(c1ccco1)N1N=C(c2ccc(Cl)cc2)CC1c1ccco1 (stereo unspecified)	KB-3-1 tox inconclusive
COC(=O)c1c(NC(=O)c2ccccc2N(C)S(=O)(=O)c2ccccc2)sc2c1CCCC2	KB-V1 cytotox 6.5µM, SW480 rerep 12µM, MCF10A rerep inconclusive, KB-3-1 tox 4.6µM, ELG1 repair inh inconclusive
N#C/C(=C\c1cn(CC(=O)N2CCCCC2)c2ccccc12)C(=O)NCc1ccc2c(c1)OCO2	KB-V1 cytotox 25.9µM, SW480 rerep 1.64µM
O=C1c2ccccc2N[C@@H]2C=CC[C@@H]2N1O	SW480 rerep 25.9µM
CN(C)C(CNC(=O)c1cc(S(=O)(=O)N(C)c2ccc(F)cc2)ccc1Cl)c1cccs1 (stereo unspecified)	KB-V1 cytotox 4.1µM, KB-3-1 tox inconclusive (no result: ELG1 repair inh)
N#Cc1ccccc1S(=O)(=O)N1CCC(C(=O)NCc2ccccc2CN2CCCC2)CC1	KB-V1 cytotox inconclusive
COc1ccccc1CCC(=O)Nc1ccc2c(c1)c(=O)n(C)n2-c1cccs1	KB-3-1 tox 3.3µM (no result: SW480 rerep, MCF10A rerep, ELG1 repair inh)
COc1cc2cnc(-c3ccccc3)c(-c3cc(OC)c(OC)c(OC)c3)c2cc1OC	KB-V1 cytotox inconclusive, SW480 rerep inconclusive, MCF10A rerep inconclusive, KB-3-1 tox inconclusive, ELG1 repair inh 9.2µM
COC(=O)C[C@@H]1C=C[C@@H](NC(C)=O)[C@@H](CO)O1	none (no result: SW480 rerep, MCF10A rerep, ELG1 repair inh)
Cc1ccc(-c2cc(-c3ccc4c(c3)OCO4)c(C#N)c(N)n2)o1	SW480 rerep 21µM, MCF10A rerep 21µM, ELG1 repair inh 21µM
Cc1cc[n+](CC(=O)c2ccc(F)cc2)c2ccccc12	none (no result: SW480 rerep, MCF10A rerep, ELG1 repair inh)
COc1ccccc1CNC(=O)CN1C(=O)CCn2nc(-c3ccccc3)cc21	none (no result: SW480 rerep, MCF10A rerep, ELG1 repair inh)
Cc1cc(N)ncc1[N+](=O)[O-]	none (no result: ELG1 repair inh)
O=C(CC1(CC(=O)N2CCOCC2)CCCC1)Nc1ccc(F)cc1	none
COc1ccc(CNC(=O)C(=O)Nc2c3c(nn2-c2ccccc2)CSC3)cc1	KB-3-1 tox inconclusive (no result: SW480 rerep, MCF10A rerep, ELG1 repair inh)
COc1ccc(OCC(=O)Nc2ccc(OC)c(S(=O)(=O)N3CCCCC3)c2)cc1	SW480 rerep 16.4µM, MCF10A rerep inconclusive, KB-3-1 tox 20.6µM, ELG1 repair inh inconclusive
O=C(Nc1cccc(NC(=O)c2ccc([N+](=O)[O-])o2)c1)c1ccco1	KB-V1 cytotox inconclusive, SW480 rerep 4.1µM, MCF10A rerep 2.3µM, KB-3-1 tox inconclusive, ELG1 repair inh 12µM
CN(CC(=O)NC(=O)NCc1ccco1)Cc1nc2ccccc2c(=O)[nH]1	SW480 rerep 5.2µM, MCF10A rerep inconclusive
CC(=O)NC(CC(C)C)C(=O)NC(Cc1ccccc1)C(N)=O (stereo unspecified)	ELG1 repair inh inconclusive
Cc1onc(-c2ccccc2)c1C(=O)c1c[nH]c(C(=O)NCc2ccncc2)c1	ELG1 repair inh 13µM
O=C(COC(=O)c1ccccc1Cc1ccccc1)Nc1ccc(SC(F)F)cc1	KB-V1 cytotox inconclusive, SW480 rerep inconclusive, MCF10A rerep 26µM, ELG1 repair inh inconclusive
Cc1cccc(NC(=O)c2ccccc2O)c1C	KB-V1 cytotox 16.4µM, ELG1 repair inh inconclusive
COCCNC(=O)CSc1nc2ccc(N3CCOCC3)cc2c(=O)n1Cc1ccc(OC)cc1	SW480 rerep inconclusive, MCF10A rerep inconclusive
CCCCN([C@H](CO)C(C)C)S(=O)(=O)c1ccccc1Br	KB-V1 cytotox inconclusive
CCOc1ccccc1NC(=O)C(=O)Nc1ccc2nc3n(c(=O)c2c1)CCCCC3	KB-V1 cytotox inconclusive (no result: SW480 rerep, MCF10A rerep, ELG1 repair inh)
CCOC(=O)c1cnc(Nc2nc3ccccc3o2)nc1CSc1nnc(C)s1	KB-V1 cytotox inconclusive, SW480 rerep 0.65µM, MCF10A rerep inconclusive (no result: ELG1 repair inh)
COc1ccc(NC(=O)CCCn2c(=O)c3sccc3n(Cc3ccccc3C)c2=O)cc1	KB-V1 cytotox 9.2µM, ELG1 repair inh inconclusive
O=C(CSc1nc2ncc(Br)cc2[nH]1)Nc1ccccc1-c1ccccc1	KB-V1 cytotox inconclusive, MCF10A rerep 25.9µM, ELG1 repair inh inconclusive
Cc1ccccc1NC(=O)c1ccc(CN2CCc3ccccc3C2)cc1	KB-V1 cytotox inconclusive, MCF10A rerep inconclusive, KB-3-1 tox 10µM, ELG1 repair inh inconclusive
Cc1ccsc1CN(C)CC(=O)Nc1cccc(S(=O)(=O)N(C)c2ccccc2)c1	MCF10A rerep inconclusive, ELG1 repair inh inconclusive
Cc1nc(SCC(=O)c2cc3ccccc3oc2=O)c(C#N)c(-c2ccccc2)c1C(=O)Nc1ccccc1	KB-V1 cytotox inconclusive, SW480 rerep 7.3µM, MCF10A rerep inconclusive, ELG1 repair inh inconclusive
CCc1nc2ccc(C(=O)NCCCN(C)C)cn2c1N(C)CCCc1ccccc1	none (no result: SW480 rerep, MCF10A rerep, ELG1 repair inh)
CCOc1ccccc1C=NNC(=O)C1CC1	none (no result: ELG1 repair inh)
Cc1cccc(C(=O)c2cnc3ccccc3c2-c2ccccc2)c1	KB-V1 cytotox inconclusive, MCF10A rerep 23.1µM, ELG1 repair inh inconclusive
CO[C@@H]1CN(C)C(=O)c2cc(NC(=O)NC3CCCCC3)ccc2OC[C@@H](C)N(CC2CCOCC2)C[C@@H]1C	none (no result: SW480 rerep, MCF10A rerep, ELG1 repair inh)
COc1ccc(-c2nn(-c3ccccc3)cc2CNC(C)Cn2cncn2)c(F)c1 (stereo unspecified)	ELG1 repair inh inconclusive
O=Cc1ccc(-c2ccccc2C(=O)O)o1	KB-V1 cytotox inconclusive
c1ccc2c(N3CCOCC3)nc(N3CCOCC3)nc2c1	ELG1 repair inh inconclusive
CCOC(=O)/C(=C\C=C\c1ccccc1)NC(=O)c1ccccc1	KB-V1 cytotox 4.6µM
O=C(C1CCCN(S(=O)(=O)c2cccc3nonc23)C1)N1CCN(c2cccc(Cl)c2)CC1 (stereo unspecified)	KB-V1 cytotox inconclusive, MCF10A rerep inconclusive, ELG1 repair inh inconclusive
COc1ccc(C(c2c(O)cc(C)n(Cc3ccco3)c2=O)N2CCN(c3ccccc3)CC2)cc1 (stereo unspecified)	none (no result: SW480 rerep, MCF10A rerep, ELG1 repair inh)
N#Cc1ccccc1Sc1ccccc1C(=O)Nc1ccc2ccccc2c1	MCF10A rerep inconclusive
CC(C)(C)NCC(O)COc1ccc(NC(=O)NC2CCCCC2)cc1 (stereo unspecified)	none (no result: KB-V1 cytotox, KB-3-1 tox, ELG1 repair inh)
